Source: PubChem BioAssay
Pf growth 48h = inhibits P. falciparum growth in the first generation, 48 h; P. falciparum luciferase growth in erythrocytes, 48 h; Potency, µM (doses to about 28.7 µM), for the others: at the top dose activity change, negative = inhibition, actives largely listed as inhibitors; 310,000 tested, 5.9% active; AID 504832; also: potency is read from the fitted curve at half-maximal effect; % is scaled to controls: 0 for no effect and ±100 for the full control effect
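Luciferase-expressing P. falciparum in infected erythrocytes (2% hematocrit, 0.1% parasitemia final) in RPMI 1640/0.5% Albumax were exposed to compound for 48 hours at 37 C, 5% CO2; growth read as luminescence.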
CHX counter = counter-screen for Shiga toxin inhibitors: cycloheximide protein synthesis inhibition; 300,000 tested, 12% active; cell reporter, cycloheximide protein synthesis inhibition counterscreen; max response, %; AID 2314; in the data active = max response mostly above about 13%, no sharp cut-off; inactive = mostly below about 14%; also: read at 38.3 µM for the half of the compounds with a filed dose; 0% is about no effect
Shiga inhibitor = blocks Shiga toxin action in Vero cells | inhibition, % at 38.7 µM | 290,000 tested, 9.2% active | Vero cells, Shiga toxin protein synthesis inhibition reporter; in the data active = inhibition mostly above about 28%, no sharp cut-off; inactive = mostly below about 43%; also: 0% is about no effect
LmPK inh = inhibitors of Leishmania mexicana pyruvate kinase; purified LmPK, Kinase-Glo ATP luminescence, 1 h; Potency, µM (doses to about 57.5 µM), for the others: top-dose activity change, negative = inhibition, actives largely listed as inhibitors; Q27686; 290,000 tested, 0.37% active; also: potency is read from the fitted curve at half-maximal effect; % is scaled to controls: 0 for no effect and ±100 for the full control effect
Target sequence (Q27686 whole entry, looked up): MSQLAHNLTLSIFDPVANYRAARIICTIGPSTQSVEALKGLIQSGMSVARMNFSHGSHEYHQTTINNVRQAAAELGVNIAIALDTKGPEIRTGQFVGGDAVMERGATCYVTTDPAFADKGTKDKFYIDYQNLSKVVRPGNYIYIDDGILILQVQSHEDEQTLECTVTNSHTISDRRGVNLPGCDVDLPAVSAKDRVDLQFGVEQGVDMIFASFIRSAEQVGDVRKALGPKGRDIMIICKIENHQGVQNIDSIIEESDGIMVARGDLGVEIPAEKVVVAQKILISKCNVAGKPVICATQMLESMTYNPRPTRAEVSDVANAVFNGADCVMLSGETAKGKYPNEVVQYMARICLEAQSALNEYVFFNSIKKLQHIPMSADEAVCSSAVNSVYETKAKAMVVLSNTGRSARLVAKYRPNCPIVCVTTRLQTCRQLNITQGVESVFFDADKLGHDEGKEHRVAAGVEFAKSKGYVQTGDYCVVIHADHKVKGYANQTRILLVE
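In 50 mM imidazole pH 7.2 with 7 mM MgCl2, LmPK (0.1 nM) turned over PEP (0.5 mM) and ADP (0.1 mM) for 1 h at room temperature. Luciferase read-out of ATP.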
Pf growth 96h = inhibits malaria parasite growth, 96 h. Potency, µM (highest dose often 28.7 µM), without a hit: at the highest dose activity change, negative = inhibition, usual class: inhibitors. P. falciparum luciferase reporter growth, 96 h. 320,000 tested, 6.9% active; also: potency is read from the fitted curve at half-maximal effect; % is scaled to controls: 0 for no effect and ±100 for the full control effect
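P. falciparum expressing integrated firefly luciferase, in erythrocytes at 2% hematocrit, 0.05% parasitemia, incubated with compounds 96 h at 37 C, 5% CO2. Growth inhibition read as loss of luminescence; two-generation exposure targets delayed-death apicoplast inhibitors.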
* marks the source's active call; other numbers are inactive results; ? = inconclusive; · = not tested or not shown; [ ] = another dose, or the depositor's remark. This is a sample that favours compounds with a hit; in the whole collection about 22% have one here. Unless noted, calls follow the shape of the dose curve; as a rule, active = well fitted inhibition curve with a large enough effect; inconclusive = small, poorly fitted or top-dose-only effect, or another doubt; inactive = no such curve, though single readings can be large or run the other way.

SMILES	Pf growth 48h	CHX counter	Shiga inhibitor	LmPK inh	Pf growth 96h
Cc1ccc(C(C(=O)NC2CCCC2)N(C(=O)Cc2cccs2)c2cccc(C)c2C)o1 (centres undefined)	?	-1	-5	0%	12µM*
O=C(Nc1ccnc(-c2cccnc2)n1)c1cccc(Cl)c1Cl	?	0	-9	6%	?
O=C(NCC1OCCc2ccccc21)c1ccc(NC(=O)c2ccc(Cl)cc2)cc1 (centres undefined)	?	-3	12	2%	20%
CCC(=O)Nc1ccc2c(c1)ncn2-c1ccc(C)cc1	139%	36*	96*	-5%	?
O=C(Cc1cccs1)NCc1ccc2c(c1)OCO2	40%	17*	53*	-5%	28%
COc1ccccc1NC(=O)N[C@@H](Cc1c[nH]c2ccccc12)C(=O)NN	?	-2	2	1%	?
CCCC(=O)N(C)c1nnc(-c2ccc(OC)cc2)s1	76%	13*	46	-3%	10µM*
Cc1ccc(-c2nnc3ccc(SCC(=O)Nc4cc(C)on4)nn23)cc1	?	-3	-23	3%	-28%
CCCn1c2ccc(C)cc2c2n[nH]c(=S)nc21	1%[0.00184 µM]	-4	-6	-1%	5%
COc1cc2c(cc1OC)CN(CC(=O)Nc1ccc(S(=O)(=O)N3CCCC3)cc1)CC2	0%	5	-12	-5%	13µM*
COc1ccc(-c2cc(C(=O)N/N=C(\C)c3cccnc3)c3ccccc3n2)c(OC)c1	29%	18	42*	-7%	?
Cc1noc(C)c1-c1ccc2ncnc(NCc3cccc(C(F)(F)F)c3)c2c1	·	16	28	·	·
CN(C)S(=O)(=O)c1ccc(C(=O)OCCc2ccccc2)cc1	32%	39*	33	-5%	-20%
CCN(CC)CCOc1ccccc1OC	4%	-1	-1	-9%	3%
Cn1c(COc2ccccc2Br)nc2ccccc21	149%	44*	56*	-2%	?
Clc1cccc(/C(Cc2nc3ccccc3[nH]2)=N\Nc2ccccc2)c1	-84%	54*	55*	-4%	?
COc1ccc(C(=O)/C=C/c2ccc(C)cc2)c(OC(=O)c2ccc([N+](=O)[O-])cc2)c1	20%	32*	16	2%	18%
Fc1ccc(/C=N/N2CCCCC2)c(F)c1	-1%	4	-6	4%	-4%
CCn1nnnc1SCC(=O)Nc1nc2ccccc2s1	17%	21*	10	-2%	-12%
CC(C)(C)c1ccc(C(=O)NCCC(=O)N2CCCC2)cc1	143%	40*	96*	-2%	150%
CC1(C)C(=O)N(OCc2ccccc2)C(C)(C)C(=O)N1OCc1ccccc1	·	-3	-7	0%	?
Cc1ccc(S(=O)(=O)N2CC3CCCN3c3ccc(C(F)(F)F)cc32)cc1 (centres undefined)	10µM*	-3	-7	4%	?
O=C(CN(C(=O)CCC(=O)Nc1ccccn1)c1cccc(F)c1)NCc1ccco1	-7%	2	1	15%	11%
O=C(N/N=C/c1c(O)n(-c2ccccc2)c(=O)[nH]c1=O)c1ccncc1	34%	8	19	-5%	45%
Cc1ccnc(NC(=O)c2c(-c3ccccc3Cl)noc2C)c1	44%	21*	64*	0%	50%
SMILES	Pf growth 48h	CHX counter	Shiga inhibitor	LmPK inh	Pf growth 96h
CNC(=O)N(O)C1N(/N=C/c2cc(Br)ccc2O)C(=S)SC1(C)C (centres undefined)	0%[0.00184 µM]	15*	36	4%	4%
CCC(C)NCCC(=O)Nc1ccc(Cl)c(S(=O)(=O)Nc2ccc(Cl)cc2)c1 (centres undefined)	10µM*	-2	12	1%	9.3µM*
COc1ccc(C(=O)N(Cc2cccs2)C2CCS(=O)(=O)C2)cc1 (centres undefined)	-4%	-3	-10	3%	?
COc1ccc(C(C(=O)NC2CCCCC2)N(Cc2cccnc2)C(=O)c2snc(C(N)=O)c2N)cc1 (centres undefined)	?	-3	-12	-4%	59%
O=C(NCCc1ccncc1)Nc1ccc(F)cc1	1%	-1	-2	5%	-4%
NC(=O)C1CCN(C(=O)CCSc2ccc(Cl)cc2)CC1	17%	25	27	0%	22%
O=C1N=C(N2CCCC2)S/C1=C\C=C\c1ccccc1	8%	47*	69*	-8%	0%
CC(=O)Nc1ccc(S(=O)(=O)N2CCN(C(=O)c3ccco3)CC2)cc1	45%[0.00184 µM]	21*	-5	-2%	?
COc1ccc(-n2nc(C(=O)NCC(=O)N3CC(C)CC(C)C3)c3ccccc3c2=O)c(OC)c1 (centres undefined)	2.1µM*	7	-8	6%	15%
CCOC(=O)c1csc(-c2sccc2Br)n1	488%	51*	54*	16µM*	171%
Cc1c(Cl)cccc1NC(=S)N1CCN(S(=O)(=O)c2cccs2)CC1	1.9µM*	-1	5	4%	?
COc1ccc(/C=C2\Sc3ccc(C(=O)N4CCCC4)cc3N(C)C2=O)cc1OC	2.3µM*	7	-5	8%	?
O=C(/C=C/c1ccc(Br)o1)Nc1nnc(C2CC2)s1	24%	14	29	0%	?
Cc1cnc2c3c(cc(Cl)c2c1)-c1ccccc1S(=O)(=O)N3	·	73*	54*	·	·
N#C/C(=C\c1ccc(Oc2ccc(C(F)(F)F)cc2[N+](=O)[O-])cc1)c1nc2ccccc2[nH]1	?	15	15	-2%	74%
CCOC(=O)C1(CCOc2ccccc2)CCN(CC(O)CO)CC1 (centres undefined)	?	2	0	2%	?
CCc1nnc(NC(=O)c2ccc(S(=O)(=O)N(CC)Cc3ccccc3)cc2)o1	35%	-2	-55	0%	106%
CCC(C(=O)NC1CCCC1)N(Cc1ccco1)C(=O)CNS(=O)(=O)c1ccccc1 (centres undefined)	-18%	-6	3	-1%	-23%
Cc1c(C)n2c(SCC(=O)Nc3ccc4c(c3)OCCO4)nnc2[nH]c1=O	9.3µM*	·	·	·	?
Cn1c2c(c(=O)c3ccccc31)CCC(C)(C)O2	-6%	-1	18	1%	-5%
CC(=O)CCC(=O)N1CCC(n2nccc2NC(=O)c2ccccc2C)CC1	-2%	7	5	-4%	0%
O=C(CSc1nc(-c2ccccc2)cc(C(F)(F)F)n1)NCc1cccs1	0%	-1	-5	-1%	-11%
N#C/C(=C\c1cccc(OCC(=O)O)c1)c1nc2ccccc2[nH]1	-8%	25*	36	-1%	?
COc1cccc(/C=N/NC(=O)C(=O)N/N=C/c2cccc(OC)c2O)c1O	0%	9	-9	-2%	0%
Cc1ccn2c(=O)nc(SCC(=O)N3CCCC3)nc2c1	20%	·	·	·	5%
Cc1csc(SCC(=O)Nc2ccc3c(c2)OCCO3)n1	49%	42*	75*	-2%	11%
O=C1CC(c2ccsc2)c2cc3c(cc2N1)OCCO3 (centres undefined)	?	-1	9	-1%	12µM*
